Inconclusive results are not listed. A call without a number means that no potency is given here. Activity calls are given as the source filed them. Calls come from the whole dose curve; as a rule, active = well fitted inhibition curve with a large enough effect; inconclusive = small, poorly fitted or top-dose-only effect; inactive = no such curve, though single readings can be large or run the other way.
Potency is the fitted concentration of half-maximal effect.

The test is described as follows: HTS Assay for Allosteric Antagonists of the Human D2 Dopamine Receptor: Hit Validation in HTRF (AID 624455).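 Note: stable D1 dopamine receptor cell line scored for blocking the D1 response.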 The conditions noted are these: Cells stably expressing D1 dopamine receptor, inhibition mode; series mostly up to 46.1 µM. The text has this:
Dopamine receptors (DARs) are involved in the etiology and/or therapy of a number of neuropsychiatric and endocrine disorders. For instance, all receptor-based antiparkinsonian drugs work via stimulating the D2 DAR subtype whereas all FDA-approved antipsychotic agents are antagonists of this receptor. […] There are three different types of allosteric modulators that we are seeking, two of which will stimulate or augment receptor signaling, allosteric agonists and potentiators, while the third, allosteric antagonists, will attenuate receptor signaling. The present primary screening assay measures compound antagonism after an EC80 addition of dopamine by tracking calcium flux in a […], inducible Hek293 Trex D2 cell line. This assay measures activity of the hits in the D1 HTRF assay.
NIH Chemical Genomics Center [NCGC]
NIH Molecular Libraries Probe Centers Network [MLPCN]
Assay Submitter (PI): David Sibley
Cells stably expressing the D1 dopamine receptor will be run in an HTRF assay and compounds will be examined for the ability to inhibit the D1 mediated response.
(In general: In TR-FRET formats the signal depends on donor and acceptor labels being close together.)
Regarding `CC(C)N(CCC(C(N)=O)(c1ccccc1)c1ccccn1)C(C)C` (stereo not given), the Potency entry was “inactive”.

Regarding `O=P1(N(CCCl)CCCl)NCCCO1` (stereo not given), the Potency result is “inactive”. As to `COc1ccc2c(c1OC)C(=O)O[C@H]2[C@@H]1c2cc3c(cc2CCN1C)OCO3`, the Potency entry is “inactive”. For `O=C(CCCN1CCC2(CC1)C(=O)NCN2c1ccccc1)c1ccc(F)cc1`, the Potency entry was “inactive”. The same measure for `CC(C)c1cccc(C(C)C)c1O`: “inactive”; for `CCCCC/C=C\C/C=C\C/C=C\C/C=C\CCCC(=O)NCC(=O)O`: “inactive”; for `O=C(O)CCCc1ccc(N(CCCl)CCCl)cc1`: “inactive”. Under `C=C(C)[C@H]1CN[C@H](C(=O)O)[C@H]1CC(=O)O` stands “inactive”; under `Cc1ncsc1CCCl`, “inactive”. For `O=c1[nH]oc2c1CCNC2`, the Potency entry was “inactive”. As for `CN1C(=O)CCS(=O)(=O)C1c1ccc(Cl)cc1` (stereo not given), the Potency result was “inactive”. As to `CC(NC(C)(C)C)C(=O)c1cccc(Cl)c1` (stereo not given), the Potency entry is “inactive”. Take `CCC1(c2ccc(N)cc2)CCC(=O)NC1=O` (stereo not given): the Potency entry was “inactive”. `CC(C)(C)NCC(O)c1ccccc1Cl` (stereo not given): the Potency entry was “inactive”.

For the compound `CC(C)C[C@H]1C(=O)N2CCC[C@H]2[C@]2(O)O[C@](NC(=O)[C@@H]3C=C4c5cccc6[nH]c(Br)c(c56)C[C@H]4N(C)C3)(C(C)C)C(=O)N12`, the Potency is 3.26 µM (active).
